This note sets out measurements from PubChem BioAssay (EPA / NIEHS).

Where “and” joins values, the source holds several entries; their conditions need not be identical. Equal values may be shown once. Calls of active or inactive are those of the source. How the source made its calls: active means hit-call score of the fitted dose curve at least 0.9, where 1 is the maximum; inactive means score below 0.9.

One experiment can be described thus: BSK_SAg_Proliferation: Cell Proliferation Assessment in the BioMAP Diversity Plus: SAg Assay (AID 2283095).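 Further: relative cell number as total protein by SRB absorbance in sub-confluent culture.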 To be noted: primary human HUVEC with PBMC. An outline of the steps:
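A human primary co-culture of umbilical vein endothelium and blood mononuclear cells receives compound; relative cell number is quantified at 96 h by SRB staining and 560 nm absorbance, with DMSO-referenced bidirectional curve fitting.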
For the compound `Oc1c(Cl)cc(Cl)cc1Sc1cc(Cl)cc(Cl)c1O`, the AC50 was 5.29 µM (active) and 5.92 µM (active).

`COc1cc(OC)nc(NC(=O)NS(=O)(=O)Nc2ccccc2C(=O)N(C)C)n1`: the outcome was inactive.

For the compound `O=C(O)C(F)(F)OC(F)(F)C(F)(F)OC(F)(F)C(F)(F)OC(F)(F)C(F)(F)C(F)(F)C(F)(F)F`, the AC50 is 49.6 µM (active) and 47.7 µM (active). For `Cc1cccc2c1ccc1ccccc12`, the result was inactive. As for `COc1cccc(O)c1`, the outcome was inactive. On the same count and under the same terms, next, `C=CC(=C)CC/C=C(\C)CCC=C(C)C`: “inactive”. For the compound `O=C(c1ccccc1)c1ccccc1`, the result was inactive. As for `Cc1[nH]nc2c1N=C(c1ccccc1Cl)c1cc([N+](=O)[O-])ccc1N2`, the AC50 is 1.94 µM (active). As for `CC[N+](CC)(CC)Cc1ccccc1`, the outcome was inactive.

Consider `C=CC(C)(CCC=C(C)C)OC(C)=O` (stereo not given), for which the result was inactive.

As to `COC1=CC(=O)C[C@@H](C)[C@]12Oc1c(Cl)c(OC)cc(OC)c1C2=O`, the result was inactive. Same read-out and setting: next, `CCCCC(CC)C(=O)OCCOCCOCCOCCOC(=O)C(CC)CCCC` (stereo not given): “inactive”.

Take `N=C(N)c1ccc(OCCCCCOc2ccc(C(=N)N)cc2)cc1`: the AC50 was 13.6 µM (active). `O=C1NS(=O)(=O)c2ccccc21`: the outcome was inactive. `COCN(COC)c1nc(N(COC)COC)nc(N(COC)COC)n1`: the result was inactive. Turning to `Cc1ccc(N=Nc2c(O)ccc3ccccc23)c(C)c1`, the AC50 was 4.79 µM (active).

The next experiment in a line: BSK_SAg_SRB: Viability Assessment in the BioMAP Diversity Plus: SAg Assay (AID 2283096).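 Further: cells read one day after compound addition; hits may be either gain or loss of signal compared with DMSO.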 To be noted: primary human HUVEC with PBMC. An outline of the steps:
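Compounds were added to a human vascular co-culture of umbilical vein endothelium and PBMC. After 24 h, parallel cultures were fixed with 10% TCA, stained with 0.1% sulforhodamine B and read at 560 nm. Gain or loss of signal was fitted relative to DMSO.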
Turning to `CCCCCCCCCCCCOS(=O)(=O)O`, the result was inactive. For `CC(C)(C)c1ccc(O)c(O)c1`, the AC50 was 29.1 µM (active). In the case of `O=C(O)CCC(F)(F)C(F)(F)C(F)(F)C(F)(F)C(F)(F)F`, the outcome was inactive. On the same count and under the same terms, next, `O=C(NCc1ncc(C(F)(F)F)cc1Cl)c1c(Cl)cccc1Cl`: “inactive”; `O=C(NO)c1ccccc1`: “inactive”; `Clc1ccc(Nc2nnc(Cc3ccncc3)c3ccccc23)cc1`: “inactive”.

With `CCCCC=O`, the result was inactive. On the same count and under the same terms, next, `Oc1ccc(Cc2ccccc2O)cc1`: “inactive”; `O=C1OC2(c3ccccc31)c1cc(I)c(O)c(I)c1Oc1c2cc(I)c(O)c1I`: “inactive”. For `C=COC(=O)C(C)(C)CCCCCC`, the AC50 is 36.1 µM (active). For `NC(=NCCCCCCN=C(N)/N=C(\N)Nc1ccc(Cl)cc1)/N=C(\N)Nc1ccc(Cl)cc1`, the AC50 is 4.89 µM (active). Regarding `C=CC(=O)OCCC(F)(F)C(F)(F)C(F)(F)C(F)(F)C(F)(F)C(F)(F)C(F)(F)C(F)(F)F`, the result was inactive. The same measure, in the same setting: next, `CCCCCCCCCCCC`: “inactive”. Consider `Oc1c(Cl)cc(Cl)cc1Sc1cc(Cl)cc(Cl)c1O`, for which the AC50 is 23.8 µM (active) and 17.2 µM (active).

Take `COc1cc(OC)nc(NC(=O)NS(=O)(=O)Nc2ccccc2C(=O)N(C)C)n1`: the outcome was inactive. As to `O=C(O)C(F)(F)OC(F)(F)C(F)(F)OC(F)(F)C(F)(F)OC(F)(F)C(F)(F)C(F)(F)C(F)(F)F`, the AC50 is 51.5 µM (active) and 53.1 µM (active). Consider `Cc1cccc2c1ccc1ccccc12`, for which the result was inactive.

With `COc1cccc(O)c1`, the outcome was inactive. The same measure, in the same setting: next, `C=CC(=C)CC/C=C(\C)CCC=C(C)C`: “inactive”.

On to `O=C(c1ccccc1)c1ccccc1`, for which the outcome was inactive. Turning to `Cc1[nH]nc2c1N=C(c1ccccc1Cl)c1cc([N+](=O)[O-])ccc1N2`, the AC50 was 2.15 µM (active). On to `CC[N+](CC)(CC)Cc1ccccc1`, for which the outcome was inactive. Same read-out and setting: next, `C=CC(C)(CCC=C(C)C)OC(C)=O` (stereo not given): “inactive”; `COC1=CC(=O)C[C@@H](C)[C@]12Oc1c(Cl)c(OC)cc(OC)c1C2=O`: “inactive”. For `CCCCC(CC)C(=O)OCCOCCOCCOCCOC(=O)C(CC)CCCC` (stereo not given), the result was inactive. Still for that read-out and setting: next, `N=C(N)c1ccc(OCCCCCOc2ccc(C(=N)N)cc2)cc1`: “inactive”; `O=C1NS(=O)(=O)c2ccccc21`: “inactive”; `COCN(COC)c1nc(N(COC)COC)nc(N(COC)COC)n1`: “inactive”.

Take `Cc1ccc(N=Nc2c(O)ccc3ccccc23)c(C)c1`: the result was inactive.
